# Source: PubChem BioAssay (National Center for Advancing Translational Sciences (NCATS))
# HPGD block – blocks human HPGD enzyme activity | Potency, µM, without a hit: at the highest dose activity change, negative = inhibition, usual class: inhibitors | P15428 | AID 894 | actives 4.3% (n = 150,000) | purified HPGD, NADH fluorescence kinetic, PGE2 substrate; note: potency is the fitted concentration of half-maximal effect
#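 NADH formation kinetics: reaction with 30 uM PGE2 and 1 mM NAD+ (final), 20 nM enzyme, Tris-HCl pH 8 with Tween 20, after 15 min compound preincubation at room temperature. Fluorescence change, last versus first of five reads.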
# ALDH1A1 inh – blocks purified human ALDH1A1 activity; P00352; Purified ALDH1A1, NADH fluorescence, propionaldehyde substrate; Potency, µM (top dose mostly 75.3 µM), without a hit: at the top dose activity, negative = inhibition, usual class: inhibitors; actives 7.3% (n = 220,000); AID 1030;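 note: potency is the fitted concentration of half-maximal effect; plate controls were no enzyme wells and a reference inhibitor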
# Target sequence (P00352 whole entry, looked up): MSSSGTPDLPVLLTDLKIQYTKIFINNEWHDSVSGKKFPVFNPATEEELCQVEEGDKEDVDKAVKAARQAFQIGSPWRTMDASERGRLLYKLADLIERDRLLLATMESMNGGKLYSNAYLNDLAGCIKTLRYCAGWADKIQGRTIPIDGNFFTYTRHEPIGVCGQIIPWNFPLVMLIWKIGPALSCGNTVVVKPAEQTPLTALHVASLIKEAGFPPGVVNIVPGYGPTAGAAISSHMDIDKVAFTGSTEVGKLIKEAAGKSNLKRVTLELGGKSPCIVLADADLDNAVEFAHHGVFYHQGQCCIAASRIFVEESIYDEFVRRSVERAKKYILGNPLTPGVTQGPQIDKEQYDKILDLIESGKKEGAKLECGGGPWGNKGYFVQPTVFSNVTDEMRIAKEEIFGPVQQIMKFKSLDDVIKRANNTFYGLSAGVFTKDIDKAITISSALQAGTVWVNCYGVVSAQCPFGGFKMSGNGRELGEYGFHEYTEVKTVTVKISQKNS
# IMPase inh – cell-permeable inhibitors of inositol monophosphatase (IMPase) | P97697 | CHO-M1 cells, IP1 accumulation, HTRF TR-FRET ratio | inhibition (IP1 accumulation), % at 46.1 µM | 120,000 tested, under 10 active | AID 901; active = well fitted curve in the direction sought with a large enough effect in the signal ratio, not every such curve was filed as active; inconclusive = small, poorly fitted or top-dose-only effect, or a change in a side signal; inactive = no such curve, though single readings can be large or run the other way; the % refers to the signal ratio;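 note: cells stimulated with carbachol in lithium chloride buffer; plate controls were DMSO basal wells for no effect and reference inhibitor wells for full effect; higher means more IMPase inhibition seen as more IP1 and lower FRET ratio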
#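 Elevated IP1 in lysates lowers TR-FRET signal (665/620 ratio and 620 channel reported). Cells were CHO-M1, given carbachol (50 uM as added) plus 50mM LiCl, pH 7.4, 30 min, 37C; compounds titrated up to 46 uM; AC50 by Hill equation.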
# * = called active by the depositor; u = inconclusive; x = no result given; [ ] = dose if it differs, or a comment. An excerpt weighted towards active compounds, which were near 9% of everything screened. Unless noted, calls come from the whole dose curve; as a rule, active = well fitted inhibition curve with a large enough effect (not every such curve was filed as active); inconclusive = small, poorly fitted or top-dose-only effect, or another doubt; inactive = no such curve, though single readings can be large or run the other way. Unless noted, % is set by controls: 0 for no effect and ±100 for the full control effect.
SMILES,HPGD block,ALDH1A1 inh,IMPase inh
CCOc1ccc(C2c3c(oc4cc(C)c(C)cc4c3=O)C(=O)N2CCCN(C)C)cc1OC (stereo unspecified),-19%,u,-1
COCc1c(C(=O)NC2CCCCCC2)oc2ccccc12,x,11µM*,x
Cc1c(CCOC(=O)c2cc([N+](=O)[O-])cc([N+](=O)[O-])c2)sc[n+]1CCCCS(=O)(=O)[O-],x,-6%,x
O=C1NC(c2ccccc2)(C(F)(F)F)C(=O)N1Cc1cccnc1 (stereo unspecified),-19%,-14%,3
Clc1ncc(CSc2ccccc2)s1,x,4%,x
O=C(COC(=O)Cc1cn2ccsc2n1)NCc1ccc2c(c1)OCO2,14µM*,u,-11
COc1ccc(N(C(=O)COc2c(C)cccc2C)S(=O)(=O)c2ccc(Cl)cc2)cc1,x,x,1
COc1ccc(C(=O)CC(Nc2ccc([N+](=O)[O-])cc2)c2ccc(OC)cc2)cc1 (stereo unspecified),-12%,u,-9
Cc1ccc(S(=O)(=O)Nc2cc(C)c(O)c(S(=O)(=O)c3ccc(C)cc3)c2)cc1,-11%,0.63µM*,-3
Cc1ccc(CCNC(=O)C2CCC(CNc3c(N4CCCC4)c(=O)c3=O)CC2)cc1 (stereo unspecified),25µM*,-8%,10
COc1ccc(C)cc1NC(=S)NC(C)c1ccc(OC)c(OC)c1 (stereo unspecified),x,-10%,x
Cc1ccc(C(=O)CSc2nnc(CNc3ccc(C)cc3C)o2)cc1,-7%,9%,-2
O=C(NCc1ccccn1)C12CC3CC(CC(C3)C1)C2,x,-15%,x
CC(C)CCN1CCNC(=O)C1CC(=O)Nc1ccc(F)cc1 (stereo unspecified),-14%,18µM*,-6
CN1/C(=C\C=N\NC(=O)c2ccccc2Br)C(C)(C)c2ccccc21,-30%,28µM*,x
COc1ccc(NC(=O)c2cc(C(C)C)on2)cc1OC,-14%,u,3
O=C1c2ccccc2C(=O)N1CCCc1nc2ccccc2c(=O)n1-c1cccnc1,-1%,-14%,-1
Cc1cccc2nc(CSc3ccccc3C(=O)O)cn12,x,-10%,0
Oc1[nH]c(N=C2N=c3ccccc3=N2)c2ccccc12,x,0%,x
Cc1ccc(C)c(N2C(=O)c3ccc(C(=O)OCC(=O)c4c(N)n(C)c(=O)n(C)c4=O)cc3C2=O)c1,-19%,20µM*,x
COc1cc(C2NC(=O)NC(c3ccccc3)=C2C(C)=O)c(Cl)cc1OCC(=O)O (stereo unspecified),x,2%,x
O=C1CN(C(=O)CSc2nnnn2-c2ccc(Cl)cc2)c2ccccc2N1,-14%,-11%,1
CC(C)C(NC(=O)Cc1ccccc1[N+](=O)[O-])C(C)C,x,12%,-1
COc1ccc(C(=O)N2CCN(S(=O)(=O)c3cc(Cl)ccc3OC)CC2)cc1,-6%,0%,4
Cc1ccc(S(=O)(=O)N2CCCCC2)cc1NC(=O)c1ccc2c(=O)n3c(nc2c1)CCCCC3,-19%,14µM*,x
SMILES,HPGD block,ALDH1A1 inh,IMPase inh
COc1cc(NC(=S)NC(=O)c2ccccc2F)ccc1NC(=O)c1ccco1,-26%,32µM*,x
CCS(=O)(=O)c1nn2c(N)c(/C=C3/C=CC(=O)C(OC)=C3)c(=O)nc2s1,u,-9%,x
O=C(CCN1C(=O)C2C3CCC(C3)C2C1=O)Nc1ccc([N+](=O)[O-])cc1 (stereo unspecified),x,3.5µM*,x
O=c1c2ccccc2nc(-c2ccco2)n1/N=C/c1ccccc1O,-2%,-15%,10
O=C(Cn1ncc(N2CCOCC2)c(Cl)c1=O)c1ccc(Cl)cc1,x,-7%,x
COc1ccc(NCC(=O)Nc2ccc(Br)cc2F)c(OC)c1,x,1.6µM*,x
O=S(=O)(Nc1nc2ccccc2nc1Nc1ccc(N2CCOCC2)cc1)c1cc(Cl)ccc1Cl,-10%,5%,x
COc1ccc(-n2c(=O)c(-c3ccc(Cl)cc3)nc3cncnc32)cc1,-8%,-1%,x
O=C(N/N=C\c1ccccc1OCc1ccccc1)c1ccco1,-11%,-13%,x
CC1CCN(C(=O)CCc2nc3cc(S(=O)(=O)N(C)C)ccc3n2C)CC1,-7%,11µM*,3
O=C(CSc1nc2ccccc2c(=O)n1CC1CCCCC1)N1CCOCC1,-11%,u,7
CN1CCc2nc(SCC(=O)Nc3cccc(F)c3)c(C#N)c(-c3cccs3)c2C1,-25%,8.9µM*,5
CC1Cc2ccccc2N1C(=O)CSc1nnnn1C (stereo unspecified),3%,-4%,-6
CC(C)(C)C(=O)NC(=S)NCCc1ccccc1,-9%,28µM*,9
Cc1ccc(SCC(=O)Nc2ccc(-c3nnc(-c4ccco4)o3)cc2)cc1,-14%,-5%,2
O=C(Cc1c(C(=O)O)[nH]c2ccc(Cl)cc12)Nc1ccc2c(c1)OCCO2,x,10%,3
O=[N+]([O-])c1cnc2ccccc2c1,-1%,10µM*,x
O=C(c1cccc(F)c1)N1CCC2(CC1)CCN(C(c1ccccc1)c1ccccc1)CC2,-9%,-9%,x
C=CCc1ccc(OCCCCNC(C)CC)c(OC)c1 (stereo unspecified),1%,u,x
CC(/C=C/c1ccc(C)o1)=C\C(=O)O,-22%,20µM*,-1
CSC1=NSC2=NC(=O)/C(=C\c3cccs3)C(=N)N12,-2%,u,x
Cn1c(=O)n(C)c2cc(C(=O)c3ccccc3)ccc21,-14%,7.9µM*,14
CCOc1cccc(N2C(=O)CC(n3cnc4ccccc43)C2=O)c1 (stereo unspecified),-9%,-11%,0
O=C(c1ccccc1)C1CN(Cc2ccccc2)CCC1(O)c1ccccc1 (stereo unspecified),x,0.22µM*,x
O=C(Nc1cc(C(F)(F)F)ccc1Cl)c1cc(-c2cccs2)nc2ccccc12,x,x,2
SMILES,HPGD block,ALDH1A1 inh,IMPase inh
COC(=O)c1ccccc1Sc1ncnc2onc(C)c12,x,4%,x
COc1nc(-c2ccc(C)cc2)ccc1-c1noc(-c2ccc(C(C)(C)C)cc2)n1,x,x,3
Cc1ccc(COc2ccsc2C(=O)NNC(N)=S)cc1,x,3%,x
CCOc1ccccc1-n1c(SCC(N)=O)nnc1-c1cccnc1,-13%,5%,-5
COCn1c2ccccc2c2nnc(C(=O)O)nc21,x,6%[13.5 µM],x
Cc1ccc(N2C(=O)c3ccccc3C2Nc2cccnc2)nc1 (stereo unspecified),-1%,-6%,11
Cc1ccccc1OCCN1C(=O)C(=O)c2cccc(C)c21,-21%,0.22µM*,x
Cc1ccc(OCC(=O)Nc2ccc(S(=O)(=O)Nc3cc(C)on3)cc2)c(Br)c1,x,x,9
O=C(c1cc2ccc([N+](=O)[O-])cc2oc1=O)N1CCOCC1,x,10%,x
CC(=O)O[C@H]1CC[C@]2(C)C(=CC[C@H]3[C@H]4C[C@H]5O[C@]6(CC[C@H](C)CN6)[C@H](C)[C@@H]5[C@]4(C)CC[C@@H]32)C1,-7%,-4%[13.5 µM],x
CC(C)=NOc1nc(N2CCOCC2)nc(N2CCOCC2)n1,x,11%,x
CCCC1=NN2C(=N)/C(=C\c3ccc(SCc4ccco4)o3)C(=O)N=C2S1,22µM*,22µM*,-5
S=C(Nc1ccccc1)Nc1ccc(Cl)cc1Cl,-27%,7.9µM*,-7
CC1CCC/C(=N\NC(=S)NCc2ccccc2)C1 (stereo unspecified),-13%,u,-1
COc1ccc2nc(NC(=O)C3CCCO3)sc2c1 (stereo unspecified),x,-9%,x
CCOC(=O)C1=C(C)N[C@@]2(O)c3ccccc3C(=O)[C@@]12O,-7%,32µM*,6
Cc1ccc2cn[nH]c2c1NC(N)=S,x,18%,x
O=C1CC(c2ccc(F)cc2)CC2=C1C(c1ccc([N+](=O)[O-])o1)Nc1ccccc1N2 (stereo unspecified),x,-5%,x
Cc1cc(NC(=O)C2(c3ccccc3)CCCC2)no1,5%,1%,-13
Cc1ccc(-n2cc(S(=O)(=O)c3ccc(C)cc3)[nH]c2=O)cc1,x,9%,x
